Data published in PubChem BioAssay AID1979 (Broad Institute, 2009).
Among all 300,000 compounds or so, about 1,700 (0.57%) were called active. Roughly 2% stayed inconclusive and do not appear here. The sample holds actives, similar compounds and a random draw of the others, so the mix is not that of the screen.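 The calls were made as follows: active = growth inhibition above about 58% in most replicates (limit read from the data, passing the limit was not always enough); inconclusive = exactly half the replicates above a set limit; inactive = most replicates below a set limit.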

Assay: Candida growth reduction under fluconazole – CaCi-2 strain, Alamar Blue fluorescence, primary screen (AID 1979);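 also: all wells also contain fluconazole at 8 µg/ml as a sub-toxic cotreatment; 0% = median of DMSO wells and 100% = median of geldanamycin control wells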
Settings: C. albicans CaCi-2 (fluconazole-resistant clinical isolate) + fluconazole, 48 h, stronger effect = higher value, concentration not given here

Structure (SMILES)	growth inhibition
CSCCC(NS(=O)(=O)c1ccc(C)cc1)C(=O)NCCc1c[nH]c2ccccc12 (configuration not stated)	-6.21% (inactive)
Cc1ccnc(NC(=O)CNC(=O)c2ccccc2)c1	-1.64% (inactive)
CCOc1ccc(-c2cc(C(=O)N/N=C/c3ccc(O)cc3)c3ccccc3n2)cc1	10.7% (inactive)
CCCN1CCn2c3c(c4cc(Br)ccc42)CCCC31 (configuration not stated)	-13.4% (inactive)
Cc1c(CCOC(=O)CC23CC4CC(CC(C)(C4)C2)C3)sc[n+]1Cc1ccc([N+](=O)[O-])cc1	93% (active)
O=C(c1cn2ccccc2n1)N1CCc2c([nH]c3ccccc23)C1c1ccccn1 (configuration not stated)	-2.25% (inactive)
CC(CN1CCC(n2nccc2NC(=O)C2CCCC2)CC1)c1ccccc1 (configuration not stated)	-5.12% (inactive)
CC(=O)N(CC(O)CO)c1c(I)c(C(=O)NCC(O)CO)c(I)c(C(=O)NCC(O)CO)c1I (configuration not stated)	-2.27% (inactive)
COc1ccc(NC(=O)c2cc(-c3ccc(C)cc3)on2)cc1	2.77% (inactive)
CC(C)CN(C(=O)c1ccc2c(c1)OCO2)C1CCS(=O)(=O)C1 (configuration not stated)	3.11% (inactive)
CN(C(=O)CC(NC(=O)c1ccccc1)(c1ccccc1)c1ccccc1)c1ccccc1	91.8% (active)
CSc1ccccc1NC(=O)C(C)N1C(=O)c2ccccc2S1(=O)=O (configuration not stated)	2.61% (inactive)
O=C(Nc1ccc(OC(F)(F)F)cc1)c1ccc2c(c1)no[n+]2[O-]	-3.65% (inactive)
Oc1ccc(/C=N/Nc2ccc(C(F)(F)F)cn2)cc1O	-7.01% (inactive)
Cc1c(C(=O)Nc2ccccn2)oc2ccc(Br)cc12	27.1% (inactive)
Nc1ccc(SCCN2C(=O)c3ccccc3C2=O)cc1	103% (active)
Cc1cc(C(=O)OC(C)C(=O)NC2CCCCC2C)c(C)o1 (configuration not stated)	-4.31% (inactive)
Cc1cc(C)nc(N/N=C/c2ccc([N+](=O)[O-])o2)n1	11.2% (inactive)
CC(C)Oc1ccc(S(=O)(=O)N2CCOCC2)cc1NC(=O)C1CSC2(C)CCC(=O)N12 (configuration not stated)	-0.702% (inactive)

Structure (SMILES)	growth inhibition
O=C(CCc1ccccc1)NNC(=O)c1ccc(Br)cc1	5.83% (inactive)
COC(=O)c1ccc(SCc2ccccc2)nc1	13.7% (inactive)
O=C(NN1C(=O)C2C(C1=O)C1C=CC2C12CC2)c1ccccc1Cl (configuration not stated)	3.48% (inactive)
COC(=O)Cc1[nH]n(-c2nc3ccccc3s2)c(=O)c1C(C)=Nc1ccc(OC)cc1	5.2% (inactive)
CCOc1cc(C(=O)Nc2ccc(S(=O)(=O)Nc3cnc4ccccc4n3)cc2)cc(OCC)c1OCC	19.7% (inactive)
COc1ccc(N/N=C2/CCCCC2=O)cc1	-21.7% (inactive)
CCc1nnc(NC(=O)CCC(=O)O)s1	-5.2% (inactive)
COc1cc(OC)cc(-c2nnc(SCC(=O)Nc3ccc(C(=O)O)cc3)s2)c1	-1.63% (inactive)
CC1COc2ccccc2N1S(=O)(=O)c1ccccc1 (configuration not stated)	99.8% (active)
Cc1cccc(N(C(=O)Cn2nnc(-c3ccc(C)o3)n2)C(C(=O)NC2CCCC2)c2ccncc2)c1 (configuration not stated)	9.19% (inactive)
O=C(OCCOCn1cc(Br)c(=O)[nH]c1=O)c1ccccc1	-9.14% (inactive)
C=CCOc1ccc(/C=C/C(=O)OC(C)C(=O)Nc2ccc(NC(C)=O)cc2)cc1 (configuration not stated)	-2.89% (inactive)
Cc1ccc(C(=O)NCCNC(=O)c2ccccc2)cc1	5.77% (inactive)
Cc1ccc(NC(=O)COc2coc(CN3CCc4ccccc4C3)cc2=O)cc1Cl	-1.39% (inactive)
Cc1nc2sc3c(c2c(=O)n1NC(=O)CCl)CCCC3	9.31% (inactive)
CC(C)NC(=S)N1CCN(C(c2ccccc2)c2ccccc2)CC1	11.5% (inactive)
Cc1cc(Cl)ccc1NNC(=O)c1snnc1C	85.6% (active)
O=C(CSC1=NS(=O)(=O)c2cc(F)ccc2N1)Nc1ccccc1F	5.53% (inactive)
COc1cc(/C=C/C(=O)O)cc(S(=O)(=O)Nc2ccccc2C(=O)NCCc2ccccc2)c1OC	-0.0595% (inactive)

Structure (SMILES)	growth inhibition
Cc1cccc(NC(=O)CSC(N)=O)c1C	91.9% (active)
COc1ccc(OC)c(Nc2nc(-c3ccc(O)c(O)c3)cs2)c1	97.8% (active)
O=C(Nc1ccccc1F)c1ccc2c(c1)OCO2	-5.7% (inactive)
Cc1ccc(S(=O)(=O)N2CCC(C(=O)OCC(=O)N(C)c3ccccc3)CC2)cc1C	5.01% (inactive)
Oc1ccc(CN2CCN(c3ncccn3)CC2)cc1	-5.62% (inactive)
C=CCn1c(COc2ccc(F)cc2)nnc1SCC(=O)Nc1cccc(S(N)(=O)=O)c1	94.6% (active)
Cc1cccnc1NC(=O)c1cccc(S(=O)(=O)N2CCN(c3ccc(F)cc3)CC2)c1	-15.4% (inactive)
O=C1c2ccccc2NC(c2ccc(-c3cccc(Cl)c3)o2)N1O (configuration not stated)	96.8% (active)
CC(=O)Nc1ccc(C(=O)Nc2cccc(S(=O)(=O)NC3=NCCC3)c2)cc1	3.58% (inactive)
O=C(N/N=C/c1ccc(O)cc1)/C(=C/c1ccc([N+](=O)[O-])cc1)NC(=O)c1ccccc1	1.1% (inactive)
CC(=O)Nc1ccc(Nc2c3ccccc3nc3ccccc23)cc1	111% (active)
O=C(N/N=C/c1ccc(O)c2ccccc12)c1cccnc1	11.5% (inactive)
O=C(CCCO)N/N=C/c1cc(Br)ccc1O	-31.2% (inactive)
CC(=O)c1nn(-c2ccc(C)cc2)cc1C(=O)c1cccc(Br)c1	-5.17% (inactive)
O=S(=O)(/N=C(/Nc1ccccc1)c1ccccc1)c1cccs1	-39.8% (inactive)
COc1ccc(N(C(=O)c2ccc(C)cc2)S(=O)(=O)c2cccs2)cc1	4.35% (inactive)
CCN(CC(=O)Nc1cc(Cl)ccc1C)C(=O)Cn1c(=O)cnc2ccccc21	-1.02% (inactive)
Cc1ccc(-c2nnn(CC(=O)N(Cc3ccco3)C(C(=O)NC(C)(C)C)c3ccncc3)n2)o1 (configuration not stated)	115% (active)
COc1cc2cc(C(=O)N/N=C/c3cccc(OC)c3OC)[nH]c2cc1OC	0.698% (inactive)
